Screens from PubChem.
FLuc counter: inhibits or activates purified firefly luciferase, miR-21 counter-screen; actives 6.9% (n = 360,000); P08659; purified FLuc, Km substrates, luminescence inhibition; Potency, µM (series often up to 57.5 µM), for the others: top-dose activity change, negative = inhibition, hits mostly inhibitors;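 further: plate controls were vehicle for no effect and reference inhibitor for full effect; nearly all actives have a fitted effect of over 55% in size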
Target sequence (P08659 whole entry, looked up): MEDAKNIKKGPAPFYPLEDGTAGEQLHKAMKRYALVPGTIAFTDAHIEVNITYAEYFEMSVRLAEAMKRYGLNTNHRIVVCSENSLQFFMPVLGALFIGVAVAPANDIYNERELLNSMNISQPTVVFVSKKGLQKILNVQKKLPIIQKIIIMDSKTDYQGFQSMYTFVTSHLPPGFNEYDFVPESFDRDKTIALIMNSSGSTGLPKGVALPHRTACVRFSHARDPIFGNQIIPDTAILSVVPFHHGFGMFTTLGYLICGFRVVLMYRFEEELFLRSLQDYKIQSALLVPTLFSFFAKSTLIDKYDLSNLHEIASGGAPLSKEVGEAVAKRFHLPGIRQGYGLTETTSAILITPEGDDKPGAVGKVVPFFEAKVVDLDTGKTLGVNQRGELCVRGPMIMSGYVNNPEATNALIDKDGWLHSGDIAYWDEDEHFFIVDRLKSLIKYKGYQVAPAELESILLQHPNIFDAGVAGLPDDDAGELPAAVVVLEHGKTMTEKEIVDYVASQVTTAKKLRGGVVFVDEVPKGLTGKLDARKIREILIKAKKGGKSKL
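Purified P. pyralis luciferase (10nM final) with 10uM D-luciferin and 10uM ATP (Km levels) in 50mM Tris acetate pH 7.5, 10mM Mg acetate, 0.01% Tween-20, 0.05% BSA; qHTS 6-point titration, ~60 µM downward; luminescence read.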
Rab9 prom act: activators of Rab9 promoter; AID 485297; Potency, µM (top dose mostly 9.22 µM), without a hit: top-dose activation, negative = inhibition, actives largely listed as activators; Huh7 Rab9 promoter-luciferase reporter, luminescence, 24 h; actives 2.8% (n = 320,000); further: % of control where 0% means no effect; nearly all actives have a fitted effect of over 60% in size
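Luciferase signal after 10 min detection reagent at ambient indicates Rab9 promoter upregulation; stably transfected Huh7 cells were treated 24 h with compound in DMSO at 37 °C, 5% CO2.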
uPA surface inh: blocks generation of uPA at the cell surface. cell surface uPA generation assay, qHTS. Potency, µM (highest dose often 38.3 µM), inactives show top-dose activity change, negative = inhibition, actives largely listed as inhibitors. actives 0.31% (n = 330,000); active means well fitted inhibition curve with a large enough effect; inconclusive means small, poorly fitted or top-dose-only effect; inactive means no such curve, though single readings can be large or run the other way; tested in mouse RAW 264.7 cells; further: on the % scale 0 is the no-effect control and ±100 the full control effect; nearly all actives have a fitted effect of over 55% in size
ELG1 genotox: genotoxicity induction in ELG1-luciferase HEK293T cells | AID 504466 | HEK293T ELG1-luciferase reporter, luminescence, 16 h | Potency, µM (series often up to 46 µM), without a hit: at the top dose activity change, positive = activation, usual class: activators | actives 1.3% (n = 330,000); further: % of control where 0% means no effect; nearly all actives have a fitted effect of over 60% in size
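Screening used a luciferase reporter fused to human ELG1 in HEK293T cells. Luminescence was read on a CCD plate imager after 16 hr exposure and 30 min ONE-Glo incubation.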
SMN2 splice up: SMN2 splice variant enhancement | HEK293 SMN2-luciferase splicing reporter, luminescence, 30-36 h | Potency, µM (doses to about 46.1 µM), for the others: at the highest dose activity change, positive = activation, hits mostly activators | actives 2.8% (n = 210,000) | AID 1458; further: % of control where 0% means no effect; nearly all actives have a fitted effect of over 55% in size
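qHTS luciferase splicing reporter: luminescence rises when SMN2 exon 7 is included in transfected HEK293 cells. Compound exposure lasted 30-36 h at 37C, with 4.5 mM final sodium butyrate as control, followed by a ONE-Glo read.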
NPC1 prom act: activates the NPC1 promoter | actives 2.4% (n = 320,000) | Huh7 NPC1 promoter luciferase reporter, 24 h | Potency, µM (series often up to 9.22 µM), without a hit: at the top dose activation, hits mostly activators; further: % of control where 0% means no effect; nearly all actives have a fitted effect of over 60% in size
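Luminescence from an NPC1 promoter-driven luciferase reporter in stably transfected Huh7 cells was measured after 24 h compound treatment at 37 °C, followed by 10 min ambient incubation with luciferase detection reagent.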
Starred values were filed as active, the others as inactive; [ ] = remark or other dose. Hits are enriched below; roughly 7.3% of the tested compounds scored in any of these assays. Unless noted, the call rests on the fitted dose curve; in most records, active means well fitted curve in the direction sought with a large enough effect; inconclusive means small, poorly fitted or top-dose-only effect, or another doubt; inactive means no such curve, though single readings can be large; an effect the other way counts as inactive or inconclusive. Potency means the concentration at half of the fitted maximal effect.

For CCCCOc1ccc(CSCCN=C(N)N)cc1 the results were FLuc counter 21µM*, Rab9 prom act -13%, uPA surface inh -12%, ELG1 genotox 15µM* and NPC1 prom act -15%.
`Clc1ccc(-c2noc(-c3cccnc3N3CCN(c4ccccc4)CC3)n2)cc1` gave FLuc counter 2%.
For O=C(c1ccc2c(c1)C(=O)N(CCCO)C2=O)c1ccc2c(c1)C(=O)N(CCCO)C2=O the results were FLuc counter 1%, Rab9 prom act 2%, uPA surface inh 0%, ELG1 genotox 0%, SMN2 splice up 9% and NPC1 prom act 0%.
Nc1ccccc1C(=O)Nc1cccc(C(=O)O)c1 was read as FLuc counter 2.7µM*, Rab9 prom act 2.2µM*, uPA surface inh -5%, ELG1 genotox 3%, SMN2 splice up 17% and NPC1 prom act inconclusive.
For COc1ccc(NC(=S)N2CCC(C(O)(c3ccccc3)c3ccccc3)CC2)cc1 the results were FLuc counter 1%, Rab9 prom act 1%, uPA surface inh -9%, ELG1 genotox -3%, SMN2 splice up 10% and NPC1 prom act -4%.
N#C/C(=C\c1ccc2c(c1)OCCO2)C(=O)Nc1ccc(C(=O)O)cc1 was read as FLuc counter 0.34µM*, Rab9 prom act 15%[1.84 µM], uPA surface inh 4%, ELG1 genotox inconclusive and NPC1 prom act 21%.
`COc1ccc(/C=C/C(=O)Oc2cccc(/C=N/NC(=O)c3cccc(F)c3)c2)cc1` gave FLuc counter 2.4µM*, Rab9 prom act 2.8µM*, uPA surface inh 3%, ELG1 genotox inconclusive, SMN2 splice up 11µM* and NPC1 prom act 3.5µM*.
For COc1ccc(-c2nsc(NC(=O)c3oc4cc(C)c(C)cc4c3C)n2)cc1 the results were FLuc counter -6% and SMN2 splice up 4%.
For CCOc1ccc(CCNC(=O)C(C)N2C(=O)CC(C)(C)Sc3ccccc32)cc1 (centres undefined) the results were FLuc counter 2%, Rab9 prom act 0%, uPA surface inh 13%, ELG1 genotox -6% and NPC1 prom act 0%.
For Cc1ccc(OCC(=O)Nc2ccc(NC(=O)c3ccco3)cc2)c(C)c1 the results were FLuc counter 0%, Rab9 prom act 17%, uPA surface inh 12%, ELG1 genotox 3% and NPC1 prom act 13%.
CCCn1nc(C(=O)Nc2ccc(S(=O)(=O)Nc3nccs3)cc2)c2ccccc2c1=O was read as FLuc counter -1%, Rab9 prom act -1%, uPA surface inh 0%, ELG1 genotox -1%, SMN2 splice up 7.9µM* and NPC1 prom act -2%.
Screening Cc1nc2oc3ccc(Cl)cc3c(=O)c2cc1C(=O)O returned FLuc counter 24µM*, Rab9 prom act inconclusive, uPA surface inh 2%, ELG1 genotox 16% and NPC1 prom act inconclusive.
CC(=O)c1cc2c(cc1NC(=O)c1ccc(C)cc1)OCCO2 was read as FLuc counter 5.4µM*, Rab9 prom act 2%, uPA surface inh -1%, ELG1 genotox 14% and NPC1 prom act 0%.
Screening CCOc1ccc(/C=C/C(=O)N2CCOCC2)cc1OC returned FLuc counter 3%, Rab9 prom act 0%, uPA surface inh 9%, ELG1 genotox 3% and NPC1 prom act -5%.
`COc1ccc(-c2cc(C(=O)Nc3ccccc3F)on2)cc1` gave FLuc counter -17%, Rab9 prom act 3.2µM*, uPA surface inh 3%, ELG1 genotox inconclusive, SMN2 splice up inconclusive and NPC1 prom act 1%.
`Cc1ccc(-c2cc(-c3n[nH]c(=S)n3C)c3ccccc3n2)cc1` gave FLuc counter 11µM*, Rab9 prom act -8%, uPA surface inh -5%, ELG1 genotox 4%, SMN2 splice up 19% and NPC1 prom act -1%.
